HTT cytoprotect: protects HTT-Q103 PC12 cells, measured by ATP | Potency, µM (highest dose often 56.4 µM), for inactives: cytoprotection (ATP increase), hits mostly activators | 230,000 tested, 0.14% active | PC12 HTT-Q103 induced, cytoprotection, ATP luminescence, 40 h; further: potency means the concentration at half of the fitted maximal effect; % of control where 0% means no effect; nearly all actives have a fitted effect of over 45% in size
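Readout: ATPlite luminescence (ATP level). Model: stable PC12, inducible Htt exon1 Q103-GFP. Inducer: tebufenozide, 100 nM final. Compounds: dose series. No G418 in medium.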
HPGD inh: inhibitors of human 15-hydroxyprostaglandin dehydrogenase (HPGD); P15428; purified HPGD, NADH fluorescence kinetic, PGE2 substrate; Potency, µM, for the others: top-dose activity change, negative = inhibition, usual class: inhibitors; 150,000 tested, 4.3% active; AID 894; active means well fitted inhibition curve with a large enough effect, not every such curve was filed as active; inconclusive means small, poorly fitted or top-dose-only effect, or another doubt; inactive means no such curve, though single readings can be large or run the other way; further: potency means the concentration at half of the fitted maximal effect; on the % scale 0 is the no-effect control and ±100 the full control effect
Target sequence (P15428 whole entry, looked up): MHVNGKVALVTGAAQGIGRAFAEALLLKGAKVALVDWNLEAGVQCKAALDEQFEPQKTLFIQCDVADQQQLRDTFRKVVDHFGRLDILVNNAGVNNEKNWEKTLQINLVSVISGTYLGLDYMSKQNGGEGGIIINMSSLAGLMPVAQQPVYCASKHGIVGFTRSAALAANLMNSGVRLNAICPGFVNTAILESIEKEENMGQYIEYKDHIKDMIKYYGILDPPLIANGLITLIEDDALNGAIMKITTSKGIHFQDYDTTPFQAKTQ
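20 nM HPGD preincubated 15 min at room temperature with compound in 50 mM Tris-HCl pH 8, 0.01% Tween 20. Started with 1 mM NAD+ and 30 uM prostaglandin E2; NADH fluorescence (360/450 nm) read 5 times over 30-s intervals, last minus first.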
HttQ103 aggreg: mutant huntingtin aggregation inhibition; PC12 HttQ103-GFP aggregates, Acumen cytometry, 40 h; Potency, µM (top dose mostly 46.1 µM), inactives show top-dose activity change, negative = inhibition, actives largely listed as inhibitors; 220,000 tested, 1.1% active; AID 1688; further: potency means the concentration at half of the fitted maximal effect; on the % scale 0 is the no-effect control and ±100 the full control effect; nearly all actives have a fitted effect of over 60% in size
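Using laser scanning cytometry, GFP-positive aggregates were counted after lysis of PC12 cells induced with 100 nM tebufenozide to express HTT exon 1 Q103–GFP. Compounds were tested in titration.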
IMPase Li cell: membrane-permeable IMPase blocker, potentiated with lithium | Potency, µM (doses to about 59.4 µM), inactives show top-dose activity, negative = IMPase inhibition, hits mostly inhibitors | 210,000 tested, 0.35% active | CHO-M1 cells, IP1 TR-FRET (IP-One), carbachol + lithium;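 further: IP1 builds up when IMPase is blocked and the TR-FRET signal falls; potency means the concentration at half of the fitted maximal effect; plate controls were basal vehicle for no effect and high inhibitor control for full effect; nearly all actives have a fitted effect of over 50% in size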
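IP1 accumulation measured by competitive TR-FRET in lysed CHO-M1 cells after 30 min compound exposure at 37C, with a small lithium addition to potentiate weak responses. Hill-equation AC50 from ratio and donor-channel data.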
ALDH1A1 inh: ALDH1A1 (human) enzyme inhibition; P00352; Purified ALDH1A1, NADH fluorescence, propionaldehyde substrate; Potency, µM (series often up to 75.3 µM), without a hit: at the top dose activity, negative = inhibition, most hits filed as inhibitors; 220,000 tested, 7.3% active; AID 1030; active means well fitted inhibition curve with a large enough effect, not every such curve was filed as active; inconclusive means small, poorly fitted or top-dose-only effect, or another doubt; inactive means no such curve, though single readings can be large or run the other way;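 further: potency means the concentration at half of the fitted maximal effect; plate controls were no enzyme wells and a reference inhibitor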
Target sequence (P00352 whole entry, looked up): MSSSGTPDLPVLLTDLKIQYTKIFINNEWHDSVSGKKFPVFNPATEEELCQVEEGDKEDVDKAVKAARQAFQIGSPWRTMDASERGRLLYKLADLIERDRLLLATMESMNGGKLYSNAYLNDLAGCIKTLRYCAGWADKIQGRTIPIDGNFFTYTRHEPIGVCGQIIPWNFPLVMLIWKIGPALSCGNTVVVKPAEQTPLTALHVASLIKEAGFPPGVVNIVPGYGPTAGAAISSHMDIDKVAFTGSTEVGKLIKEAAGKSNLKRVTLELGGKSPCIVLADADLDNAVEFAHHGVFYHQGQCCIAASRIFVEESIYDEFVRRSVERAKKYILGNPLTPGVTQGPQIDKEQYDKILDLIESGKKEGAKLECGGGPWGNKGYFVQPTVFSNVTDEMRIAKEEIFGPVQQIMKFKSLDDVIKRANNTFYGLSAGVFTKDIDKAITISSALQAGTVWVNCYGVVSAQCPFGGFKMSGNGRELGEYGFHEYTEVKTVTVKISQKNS
IMPase inh: cell-permeable inhibitors of inositol monophosphatase (IMPase). AID 901. P97697. inhibition (IP1 accumulation), % at 46.1 µM. 120,000 tested, under 10 active. CHO-M1 cells, IP1 accumulation, HTRF TR-FRET ratio; active means well fitted curve in the direction sought with a large enough effect in the signal ratio, not every such curve was filed as active; inconclusive means small, poorly fitted or top-dose-only effect, or a change in a side signal; inactive means no such curve, though single readings can be large or run the other way; the % refers to the signal ratio;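 further: cells stimulated with carbachol in lithium chloride buffer; plate controls were DMSO basal wells for no effect and reference inhibitor wells for full effect; higher means more IMPase inhibition seen as more IP1 and lower FRET ratio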
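In this qHTS, compounds (final up to 46 uM) act on CHO-M1 cells that are then activated through the M1 receptor with carbachol, in pH 7.4 buffer containing 50 mM LiCl, for 30 min. IP1 accumulation is quantified by the IP-One immunoassay.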
Numbers without * were called inactive; ? = inconclusive; . = not tested or not shown; [ ] = dose if it differs, or a comment. Hits are enriched below; roughly 9.4% of the tested compounds scored in any of these assays. Unless noted, the call rests on the fitted dose curve; in most records, active means well fitted curve in the direction sought with a large enough effect; inconclusive means small, poorly fitted or top-dose-only effect, or another doubt; inactive means no such curve, though single readings can be large; an effect the other way counts as inactive or inconclusive.

SMILES	HTT cytoprotect	HPGD inh	HttQ103 aggreg	IMPase Li cell	ALDH1A1 inh	IMPase inh
CCOc1ccc(NC(=O)CSc2nc3ccccc3c(=O)n2CCCC(=O)NCCCN2CCCC2=O)cc1	-40%	.	-4%	-4%	7.9µM*	.
Cc1ccc(SCc2[nH]nc3c2C2(CCSCC2)C(C#N)=C(N)O3)cc1	-4%	-14%	6%	46%[38.3 µM]	10µM*	6
Cc1noc(C)c1C(=O)N1CCC[C@@]2(CCN(Cc3ccc(C#N)cc3)C2)C1	-60%	-5%	.	8%	4%	.
CCCCNC(=O)C1CCC(CNS(=O)(=O)c2ccc(C)cc2)CC1 (stereo not drawn)	.	.	5%	-1%	10µM*	.
COC(=O)c1ccccc1S(=O)(=O)N(Cc1cc2ccc(OC)cc2[nH]c1=O)CC1CCCO1 (stereo not drawn)	-4%[10 µM]	-7%	3.5µM*	28%[38.3 µM]	2%	-1
O=c1[nH]c2ccccc2c(O)c1-c1ccccc1	2%[10 µM]	.	18%[9.22 µM]	.	.	.
O=C(COC(=O)Cc1ccc(-c2ccccc2)cc1)NCc1ccc(F)cc1	-2%[10 µM]	-3%	-7%	3%	-5%	.
CN(C)c1ncc2nc(-c3ccc(Cl)cc3)c(=O)n(C3CC3)c2n1	-43%	?	.	?	?	.
COC(=O)c1ccc(C(/C=C/[C@@H](C)C(=O)NCc2ccccc2)NC(=O)OCc2ccccc2)cc1 (stereo partly drawn)	-31%	-5%	.	1%	0%	.
O=C(COc1ccc(Cl)cc1Cl)NCc1ccco1	-6%[10 µM]	?	-1%	-10%[38.3 µM]	0%	0
C[N+](C)(C)[C@@H](C1=CCCC1=O)c1ccccc1	15%[10 µM]	.	.	.	.	.
O[Si@](CCCN1CCCCC1)(c1ccc(F)cc1)C1CCCCC1	8%[1.9 µM]	.	.	.	.	14
CCCCCCC=O	-2%	-3%	.	10%	-9%	.
COc1ccc(C(=O)c2ccc(OC)c(N)c2)cc1N	-44%	-32%	?	9%[38.3 µM]	20µM*	-2
COc1ccc(C(=O)Nc2cc(Cl)ccc2OC(=O)c2ccc(OC)cc2)cc1	-48%	-8%	-13%	21%[38.3 µM]	1µM*	-2
S=c1[nH]nc(CSCc2ccccc2Cl)n1C1CCCCC1	.	.	-19%	9%	?	.
CCCS(=O)(=O)N1CCCC(C(=O)NCCCN(CC)c2cccc(C)c2)C1 (stereo not drawn)	-18%	5%	17%	0%[38.3 µM]	3%	-1
CCOC(=O)CCN1C(=O)[C@H]2[C@H]3[C@H](O)[C@H](O)C/C(=N/NC(=O)OCc4ccc(OC)cc4)[C@H]3CC[C@@H]2C1=O	5%[10 µM]	.	.	.	-5%[13.5 µM]	.
Cc1ccc(N/N=C(\C#N)C(N)=S)c(C)c1	.	14µM*	17%	4%	?	.
CCCCc1c(O)nc2sc3cc(OC)ccc3n2c1=O	-71%	16µM*	-13%	18%[38.3 µM]	4%	-1
CN(C)c1nc(N(C)C)nc(N2CC(=O)N(c3ccccc3)C2=N)n1	-23%	.	16%	3%	1.4µM*	.
Cc1ccc(N2CCN(C(=O)N3CCOCC3)CC2)cc1C	25%[10 µM]	.	12%[9.22 µM]	-3%	0%	.
COC(=O)c1ccc(N2C(=O)c3ccc(OC)c(OC)c3C2=O)cc1	-5%[0.074 µM]	1%	14%	-6%[38.3 µM]	1%	-18
S=c1nc(C2CC2)[nH]c2ccccc12	-29%[0.074 µM]	16µM*	5%	?	13µM*	-22
CCC(C)(C)C	-1%	-19%	.	10%	3%	.
SMILES	HTT cytoprotect	HPGD inh	HttQ103 aggreg	IMPase Li cell	ALDH1A1 inh	IMPase inh
Cc1cc(S(=O)(=O)N2CCCC2)c(C)s1	6%	.	-11%	.	7.9µM*	-2
Cc1ccc(-c2nc3c(C)cccn3c2Nc2ccccc2C)s1	.	.	.	.	.	-1
CC(=O)Nc1ccc(NC(=O)COc2ccc([N+](=O)[O-])cc2)cc1	0%	.	-3%	-3%	11µM*	.
Cc1nn(CCc2nn[nH]n2)c2nc(-c3ccc(Br)cc3)cc(C(F)(F)F)c12	-49%[10 µM]	.	?	2µM*	?	.
N#CCCSc1ncnc2c1oc1ccccc12	-1%[0.074 µM]	-27%	?	11µM*	?	?
Cc1nn(-c2ccccc2)c(Cl)c1C(=O)OC(C)C(=O)NC(=O)NC1CCCCC1 (stereo not drawn)	-56%	-15%	11µM*	-6%[38.3 µM]	-9%	5
CCOc1ccc(N=Nc2c(=O)[nH]n3c(=O)cc(C)[nH]c23)cc1	-72%	40µM*	-3%	27%[38.3 µM]	-2%	22
CSc1ccc(Cl)c(C(=O)NCC(C)C)c1	-17%[0.074 µM]	-15%	2µM*	19%[38.3 µM]	0%	8
Cc1cc(C(=O)CSc2nnnn2-c2ccccc2)c(C)n1-c1ccc2c(c1)OCO2	.	-19%	1%	4%	0.25µM*	.
Fc1ccc(-c2cn3cc(Cc4ccc(Cl)cc4)sc3n2)cc1	.	.	.	.	.	3
COc1cc(NC(=S)NCc2ccco2)cc(OC)c1OC	7%[10 µM]	16µM*	-5%	2%	?	-1
COc1ccc(N=C2CCS(=O)(=O)c3sccc32)cc1	-1%	.	2%[9.22 µM]	0%	10µM*	.
Cc1ccc(-c2nc(S(=O)(=O)c3ccc(C)cc3)c(N3CCCCC3)o2)cc1	.	.	.	.	.	-5
COC(=O)C(C)c1ccc(C(=O)c2cccs2)cc1 (stereo not drawn)	-2%	14µM*	.	23%	-2%	.
CCNc1ncc2nc(-c3ccccc3)c(=O)n(-c3ccc(OC)cc3)c2n1	-55%	?	.	-15%	?	.
COc1ccc(NC(=O)CSC2=Nc3ccccc3C3=NC(CCC(=O)NCc4ccc(F)cc4)C(=O)N23)cc1Cl (stereo not drawn)	.	.	.	.	.	-5
C#CCCCO/N=C1/[C@H]2O[C@@H]2[C@@H](O)[C@H]2[C@H]1CCn1c(=O)n(Cc3cc4c(cc3Cl)OCO4)c(=O)n12	-11%[10 µM]	.	.	.	-2%[13.5 µM]	.
CCc1ccc2nc(N3C(=O)C(O)=C(C(=O)c4ccco4)C3c3cccs3)sc2c1 (stereo not drawn)	-6%[10 µM]	20µM*	-3%	-29%	-3%	-13
COCC(=O)N1CCC2(CCCN(c3cccc(-c4ccccc4)c3)C2)CC1	-2%	-23%	.	4%	?	.
CCN(Cc1ccccc1)C(=O)COc1cc(=O)n(CC)c2ccccc12	23%	-24%	15%[9.22 µM]	16%[38.3 µM]	?	-1
Cc1ccc(C)c(NC(=S)NNC(=O)c2csc3c2CCC(C)C3)c1 (stereo not drawn)	1%	-10%	-3%	-3%[38.3 µM]	10µM*	-6

Source: PubChem
